SMILES strings stand for the structures. Results filed as inconclusive are left out. Where a call stands in place of a potency, no number is given. A number with no mark means an inactive call. Calls of active or inactive are those of the source. Calls follow the shape of the dose curve; as a rule, active = well fitted cell-killing curve with a large enough effect; inconclusive = small, poorly fitted or top-dose-only effect; inactive = flat fitted curve, though single readings scatter. Bridge positions count the residues as written; N and C are the ends. Square brackets hold non-standard residues; d marks the D form. Side chains are listed from the residue outwards. Peptide text beside a SMILES is read from it. * marks the point of attachment. Phg(4-OMe) = COc1ccc([C@H](N)C(=O)O)cc1; d(aIle) = CC[C@H](C)[C@@H](N)C(=O)O; d(aThr) = C[C@@H](O)[C@@H](N)C(=O)O; NMeF = CN[C@@H](Cc1ccccc1)C(=O)O; Isobutyryl = CC(C)C(=O)*
Potency is read from the fitted curve at half-maximal effect.

The first test can be described thus: HPAF-II Cancer Cell Toxicity qHTS against the NCATS CANVASS Library (AID 1347346). Also: nearly all actives have a fitted effect of over 55% in size. The note with it: HPAF-II viability, CellTiter-Glo ATP luminescence, 72 h; series mostly up to 38.3 µM. The procedure, abridged: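 1000 HPAF-II cells/well; 4 h pre-incubation; 11-pnt compound titration; 72 h, 37 degrees C/5% CO2; CellTiter-Glo, 15 min RT; luminescence read.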
Background: qHTS replaces the single test concentration by a dilution series.
`C=CC(CCCCC)C1C(=O)NC(=O)C1C(=O)C1C(/C=C/C)C=CC2CC(C(=O)O)CC(C)C21` (centres undefined): the Potency is 9.43 µM (active).
On the same count and under the same terms, the result for `COc1cc(/C=C/C(=O)OC[C@@H](Cc2ccc(O)c(OC)c2)[C@@H](COC(=O)/C=C/c2ccc(O)c(OC)c2)Cc2ccc(O)c(OC)c2)ccc1O` reads 8.41 µM (active); that for `O=C1CC2OCC=C3CN4C5CC3C2[C@@H]2N1c1ccccc1[C@]52C[C@@H]4C1=C[C@H]2C3CC4N(CC[C@@]45c4ccccc4N(C1=O)[C@@H]25)C/C3=C/CO` (some centres undefined), 21.1 µM (active).
Same read-out and setting: the result for `C=C(C)CC[C@H](Cc1c(O)cc(O)c2c1O[C@H](c1ccc(O)cc1)CC2=O)C(=C)C` reads “inactive”; that for `COc1c(O)cc2c(c1O)C(=O)c1c(coc1C)C2=O`, “inactive”; that for `COc1ccc2[nH]c3c(c2c1)CCN1C[C@H]2C[C@@H](OC(=O)c4cc(OC)c(OC)c(OC)c4)[C@H](OC)[C@@H](OC)[C@H]2C[C@H]31`, 13.3 µM (active).
In the case of `C=C[C@](Cl)(CBr)CCC=C(C)C`, the Potency entry was “inactive”.
On the same count and under the same terms, the result for `O[C@H]1c2ccccc2-c2c3c(cc4c2[C@@H]1NCC4)OCO3` reads 18.8 µM (active); that for `COc1cc(O)c(C(=O)[C@@H]2[C@H](CC=C(C)C)C(C)=CC[C@H]2c2ccccc2)c(O)c1`, 13.3 µM (active); that for `CC(=O)Oc1cc2c(c(OC(C)=O)c1C1CCc3cc(Cl)c(Cl)n31)C(=O)n1c-2cc(Cl)c1Cl` (centres undefined), 10.6 µM (active).
For `CC(C)C[C@@H]1c2c(O)c(C=O)c(O)c(C=O)c2O[C@]2(C)C=C[C@@H](C(C)C)C[C@H]12`, the Potency entry was “inactive”.
Same read-out and setting: the figure for `C/C=C(/C)c1c(Cl)c(OC)c(C)c2c1Oc1c(Cl)c(O)c(Cl)c(C)c1C(=O)O2` is 13.3 µM (active).

The nature of a further test: UWB1.289 Cancer Cell Toxicity qHTS against the NCATS CANVASS Library (AID 1347347). Also: nearly all actives have a fitted effect of over 60% in size. The settings on record: UWB1.289 viability, CellTiter-Glo luminescence, 72 h; series mostly up to 38.3 µM. The procedure, abridged:
(§1)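 1000 cells/well seeded and rested 4 h at 37 °C before pin transfer of compounds in an 11-pnt series. Exposure 72 h at 37 °C/5% CO2; viability by CellTiter-Glo luminescence after 15 min at room temperature.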
Consider `C=C1CC[C@@H](Br)C(C)(C)[C@]12CC=C(C)C(=O)C2`, for which the Potency entry was “inactive”.
On the same count and under the same terms, the figure for `COc1cc(/C=C/C(=O)OC[C@@H](Cc2ccc(O)c(OC)c2)[C@@H](COC(=O)/C=C/c2ccc(O)c(OC)c2)Cc2ccc(O)c(OC)c2)ccc1O` is 10.6 µM (active); for `CC[C@H](C)[C@H]1NC(=O)[C@@H](NC(=O)C(C)C)[C@@H](C)OC(=O)[C@H](COC(=O)CNC(C)=O)NC(=O)[C@@H]([C@@H](C)O)NC(=O)[C@H](Cc2ccccc2)N(C)C(=O)[C@H](c2ccc(OC)cc2)NC1=O` (Isobutyryl-T[d(aIle)][Phg(4-OMe)][NMeF][d(aThr)]S([Gly-Ac]); ester 1-C) it is “inactive”; for `COc1c(O)cc2c(c1O)C(=O)c1c(coc1C)C2=O` it is “inactive”.
On the same count and under the same terms, the entry for `C=C[C@](Cl)(CBr)CCC=C(C)C` is “inactive”; for `C=CC(CCCCC)C1C(=O)NC(=O)C1C(=O)C1C2C(C)CC(C(=O)O)CC2CC1(O)C(=O)/C=C/C` (centres undefined) it is “inactive”.
Consider `COc1cc(C2OCC3C(c4ccc(O)c(OC)c4)OCC23)ccc1O` (centres undefined), for which the activity change, negative = cytotoxicity was -13.2% [at 7.64 µM].
Consider `COc1cc(O)c(C(=O)[C@@H]2[C@H](CC=C(C)C)C(C)=CC[C@H]2c2ccccc2)c(O)c1`, for which the Potency was 13.3 µM (active).
For the compound `CC(=O)Oc1cc2c(c(OC(C)=O)c1C1CCc3cc(Cl)c(Cl)n31)C(=O)n1c-2cc(Cl)c1Cl` (centres undefined), the Potency is 3.34 µM (active).
Still for that read-out and setting: the result for `C[C@H]1C=C[C@H]2CCCC[C@@H]2[C@H]1C(=O)[C@H]1CC2=C(C(=O)O)CCN2C1=O` reads “inactive”.

Another test can be described thus: OV-SAHO Cancer Cell Toxicity qHTS against the NCATS CANVASS Library (AID 1347348). Also: nearly all actives have a fitted effect of over 55% in size. The settings on record: OV-SAHO viability, CellTiter-Glo luminescence, 72 h; series mostly up to 38.3 µM. The procedure, abridged:
as §1
In the case of `C=C1CC[C@@H](Br)C(C)(C)[C@]12CC=C(C)C(=O)C2`, the Potency result is “inactive”.
On the same count and under the same terms, the result for `COc1cc(/C=C/C(=O)OC[C@@H](Cc2ccc(O)c(OC)c2)[C@@H](COC(=O)/C=C/c2ccc(O)c(OC)c2)Cc2ccc(O)c(OC)c2)ccc1O` reads 23.6 µM (active).
As to `CC[C@H](C)[C@H]1NC(=O)[C@@H](NC(=O)C(C)C)[C@@H](C)OC(=O)[C@H](COC(=O)CNC(C)=O)NC(=O)[C@@H]([C@@H](C)O)NC(=O)[C@H](Cc2ccccc2)N(C)C(=O)[C@H](c2ccc(OC)cc2)NC1=O` (Isobutyryl-T[d(aIle)][Phg(4-OMe)][NMeF][d(aThr)]S([Gly-Ac]); ester 1-C), the Potency result is “inactive”.
Same read-out and setting: the entry for `COc1c(O)cc2c(c1O)C(=O)c1c(coc1C)C2=O` is “inactive”; for `C=CC(CCCCC)C1C(=O)NC(=O)C1C(=O)C1C2C(C)CC(C(=O)O)CC2CC1(O)C(=O)/C=C/C` (centres undefined) it is “inactive”.
Still for that read-out and setting: the result for `O[C@H]1c2ccccc2-c2c3c(cc4c2[C@@H]1NCC4)OCO3` reads “inactive”; that for `C[C@]12CCC[C@](C)(C(=O)O)[C@@H]1CC[C@@]1(C)c3cocc3CC[C@H]21`, “inactive”.
For the compound `COc1cc(C2OCC3C(c4ccc(O)c(OC)c4)OCC23)ccc1O` (centres undefined), the activity change, negative = cytotoxicity is -15.1% [at 7.64 µM].
Consider `COc1cc(O)c(C(=O)[C@@H]2[C@H](CC=C(C)C)C(C)=CC[C@H]2c2ccccc2)c(O)c1`, for which the Potency was 23.6 µM (active).
Consider `C[n+]1cc2cc(C(N)=O)[nH]c3c(=N)c(Cl)c(N)c1c23`, for which the Potency entry was “inactive”.
Still for that read-out and setting: the figure for `COc1cc2c(c(O)c1O)C(=O)c1c(coc1C)C2=O` is 4.2 µM (active); for `CCC(=O)N[C@@H](C[C@H](C)C(Cl)(Cl)Cl)C(=O)N1C(=O)C=C(OC)[C@@H]1CC(C)C` it is “inactive”; for `O=c1cc(-c2ccc(O)c(O)c2)oc2cc(O[C@@H]3O[C@H](CO)[C@@H](O)[C@H](O)[C@H]3O)cc(O)c12` it is 16.7 µM (active).
Still for that read-out and setting: the entry for `C/C1=C/[C@@H](C)[C@H](O)[C@@H](O)/C=C/CC/C=C/C(=O)O[C@@H]1[C@H](C)C(=O)CCCC1CC(=O)NC(=O)C1` is “inactive”.
Consider `CN1CC[C@]2(c3cccc4c3N[C@H]3N(C)CC[C@@]43[C@]34CCN(C)[C@H]3Nc3ccccc34)c3ccccc3N[C@H]12`, for which the Potency was 16.7 µM (active).
As for `CC[C@H]1[C@H](C)[C@H](c2cc(OC)c(OC)cc2OC)[C@@H](C)[C@H](c2cc(OC)c(OC)cc2OC)[C@@]12C=C(OC)C(=O)C=C2OC`, the Potency was 21.1 µM (active).
Same read-out and setting: the result for `CC(=O)Oc1cc2c(c(OC(C)=O)c1C1CCc3cc(Cl)c(Cl)n31)C(=O)n1c-2cc(Cl)c1Cl` (centres undefined) reads 7.47 µM (active); that for `COc1cc2c(cc1OC)[C@@H](c1ccc3c(c1)OCO3)C(C)C(C)C2=O` (some centres undefined), “inactive”; that for `C/C=C(/C)c1c(Cl)c(O)c(C)c2c1Oc1c(Cl)c(O)c(Cl)c(C)c1C(=O)O2`, “inactive”.
Same read-out and setting: the entry for `C/C=C(/C)c1cc(O)c(C)c2c1Oc1cc(O)cc(C)c1C(=O)O2` is “inactive”; for `COC12OC1(C13OC1(OC)C(=O)c1cc4cc(C)oc(=O)c4c(O)c1C3O)C(O)c1c(cc3cc(C)oc(=O)c3c1O)C2=O` (centres undefined) it is “inactive”.
The same measure, in the same setting: the entry for `CO[C@H]1[C@@H](OC(=O)/C(C)=C\[C@@H]2O[C@@H]2[C@H]2O[C@H]2C)[C@H](O)[C@H](OCC23C[C@@H]4[C@H](C)CC[C@H]4C4(C=O)CC2C=C(C(C)C)C34C(=O)O)O[C@@H]1C` (some centres undefined) is “inactive”.

These data come from PubChem BioAssay (NCATS).
